Measured values as given in the supplement of paper PMC13380429.

Test system: Vero E6 infected with SARS-CoV-2
Assay: inhibition of SARS-CoV-2 cytopathic effect; higher = more antiviral protection, active = above 15
Conditions: 48 h

Measured: inhibition of SARS-CoV-2 cytopathic effect

CN[C@@H](C)CCC=C(C)C [isometheptene-mucate]
inactive: 1 nM -0.09% | 8.33 nM 2.18% | 100 nM 0.64% | 833.33 nM -1.17% | 10000 nM -0.16%

O=C(O)c1cc(C(=O)O)c(C(=O)N(Cc2cccc(Oc3ccccc3)c2)[C@H]2CCCc3ccccc32)cc1C(=O)O
inactive: 1 nM 0.03% | 8.33 nM -0.1% | 100 nM -1.42% | 833.33 nM -0.62% | 10000 nM 0.42%

CC(C)(C)NC(=O)N[C@H](C(=O)N1C[C@H]2[C@@H]([C@H]1C(=O)NC(CC1CCC1)C(=O)C(N)=O)C2(C)C)C(C)(C)C (stereo not given in full) [Boceprevir]
inactive: 1 nM 0.22% | 8.33 nM 1.1% | 100 nM -0.28% | 833.33 nM -1.99% | 10000 nM -0.53%

CCCCC(CC)CCC(CC(C)C)OS(=O)(=O)O (stereo not given) [sodium-tetradecyl-sulfate]
inactive: 1 nM 3.58% | 8.33 nM 3.18% | 100 nM 2.64% | 833.33 nM 1.74% | 10000 nM 3.12%

N[C@@H]1CONC1=O [cycloserine-(D)]
inactive: 1 nM -2.12% | 8.33 nM -4.07% | 100 nM -2.78% | 833.33 nM -4.11% | 10000 nM -3.61%

NC(=S)N/N=C/c1ccncc1 [perchlozone]
inactive: 1 nM 2.2% | 8.33 nM 1.74% | 100 nM 0.96% | 833.33 nM 2.38% | 10000 nM 3.63%

NCCCCCC(O)(P(=O)(O)O)P(=O)(O)O [neridronic-acid]
inactive: 1 nM 0.84% | 8.33 nM -0.27% | 100 nM -2.11% | 833.33 nM 2.29% | 10000 nM 3.47%

CC(C)C[C@H](NC(=O)[C@@H]1CCCN1)C(=O)NCC(N)=O [prolylleucylglycinamide]
inactive: 1 nM 0.63% | 8.33 nM 2.46% | 100 nM 1.44% | 833.33 nM 0.51% | 10000 nM 1.22%

Cc1cnc(NC(=O)Nc2cc(Br)c(C)cc2OC[C@@H]2CNCCO2)cn1
inactive: 1 nM 1.08% | 8.33 nM 0.44% | 100 nM 1.44% | 833.33 nM -2.34% | 10000 nM -10.4%

COc1c(N2C[C@@H]3CCCN[C@@H]3C2)c(F)cc2c(=O)c(C(=O)O)cn(C3CC3)c12 [moxifloxacin]
inactive: 1 nM 1.16% | 8.33 nM 0.31% | 100 nM 2.33% | 833.33 nM 0.76% | 10000 nM 1.03%

CC[C@H]1OC(=O)[C@H](C)[C@@H](O[C@H]2C[C@@](C)(OC)[C@@H](O)[C@H](C)O2)[C@H](C)[C@@H](O[C@@H]2O[C@H](C)C[C@H](N(C)C)[C@H]2O)[C@](C)(O)C[C@@H](C)C(=O)[C@H](C)[C@@H](O)[C@]1(C)O [erythromycin]
inactive: 1 nM -0.74% | 8.33 nM -0.54% | 100 nM -1.16% | 833.33 nM 2.65% | 10000 nM 1.91%

CC(C)(C)c1ccc(S(=O)(=O)Nc2ccc(Cl)cc2C(=O)c2cc[n+]([O-])cc2)cc1 [vercirnon]
inactive: 1 nM 1.28% | 8.33 nM 1.21% | 100 nM 2.63% | 833.33 nM 4.3% | 10000 nM 1.46%

CC(=O)Oc1cccc(C(=O)O)c1OC(C)=O [dipyrocetyl]
inactive: 1 nM -0.44% | 8.33 nM -1.4% | 100 nM 2.59% | 833.33 nM -0.15% | 10000 nM 5.25%

N[C@@H](C(=O)O)[C@@H](OCc1ccccc1)C(=O)O.N[C@H](C(=O)O)[C@H](OCc1ccccc1)C(=O)O
inactive: 1 nM -0.96% | 8.33 nM 0.96% | 100 nM -0.27% | 833.33 nM -0.54% | 10000 nM 1.19%

CCN(CC)C(=O)/C(C#N)=C/c1cc(O)c(O)c([N+](=O)[O-])c1 [entacapone]
inactive: 1 nM -0.37% | 8.33 nM -1.7% | 100 nM -1.61% | 833.33 nM -2.41% | 10000 nM -0.4%

O=C(/C=C/c1cccc(F)c1)NC1CC1 [cinflumide]
inactive: 1 nM 2.05% | 8.33 nM 3.3% | 100 nM 0.17% | 833.33 nM 2.25% | 10000 nM 8.23%

CCCCCCCCCCCCCCCCCCO [octadecan-1-ol]
inactive: 1 nM -0.16% | 8.33 nM -0.19% | 100 nM -2.3% | 833.33 nM -2.63% | 10000 nM 2.04%

CO[C@H]1CC=C2CCN3CCC4=C(CC(=O)OC4)[C@]23C1
inactive: 1 nM 1.56% | 8.33 nM -0.91% | 100 nM 1.32% | 833.33 nM 0.73% | 10000 nM 1.37%

CN(C)C(=O)Oc1cc(OC(=O)N(C)C)cc(C(O)CNC(C)(C)C)c1 (stereo not given) [bambuterol]
inactive: 1 nM -2.95% | 8.33 nM -0.79% | 100 nM -1.68% | 833.33 nM -1.56% | 10000 nM -1.86%

CN1CCN(C2=Cc3ccccc3Oc3ccc(Cl)cc32)CC1
inactive: 1 nM 1.06% | 8.33 nM 0.31% | 100 nM -0.45% | 833.33 nM -1.6% | 10000 nM -1.46%

Cc1c(N)nc([C@H](CC(N)=O)NC[C@H](N)C(N)=O)nc1C(=O)N[C@H](C(=O)N[C@H](C)[C@@H](O)[C@H](C)C(=O)N[C@H](C(=O)NCCc1nc(-c2nc(C(=O)NCCCNCCCCN)cs2)cs1)[C@@H](C)O)[C@@H](O[C@@H]1O[C@@H](CO)[C@@H](O)[C@H](O)[C@@H]1O[C@@H]1O[C@H](CO)[C@@H](O)[C@H](OC(N)=O)[C@@H]1O)c1cnc[nH]1 [bleomycetin]
inactive: 1 nM 5.02% | 8.33 nM -0.49% | 100 nM -7.1% | 833.33 nM -8.93% | 10000 nM -22.7%

Nc1nc(N)c2nc(-c3cccc(O)c3)cnc2n1
inactive: 1 nM -0.93% | 8.33 nM -0.26% | 100 nM 0.04% | 833.33 nM -0.48% | 10000 nM -1.39%

CCCOc1ccc2[nH]cc(C3=CCNCC3)c2n1
inactive: 1 nM 2.78% | 8.33 nM 1.38% | 100 nM -1.41% | 833.33 nM 2.78% | 10000 nM -1.56%

C1N2CN3CN1CN(C2)C3 [methenamine]
inactive: 1 nM -3.74% | 8.33 nM 0.58% | 100 nM -1.64% | 833.33 nM -0.2% | 10000 nM -1.08%

Clc1ccc2c(NCCNc3ccnc4cc(Cl)ccc34)ccnc2c1
inactive: 1 nM -2.64% | 8.33 nM 0.71% | 100 nM 5.21% | 833.33 nM 0.16% | 10000 nM 0%

CN(C)CCN(Cc1ccccc1)c1ccccn1 [tripelennamine]
inactive: 1 nM 1.72% | 8.33 nM 2.84% | 100 nM 0.58% | 833.33 nM -0.69% | 10000 nM -1.94%

O=c1[nH]c(=O)c2ccccc2o1 [carsalam]
inactive: 1 nM -1.46% | 8.33 nM 0.95% | 100 nM 4.79% | 833.33 nM 0.99% | 10000 nM 4.32%

OC[C@H]1NCC[C@@H](O)[C@@H]1O [fagomine]
inactive: 1 nM -1.09% | 8.33 nM 1.34% | 100 nM 1.02% | 833.33 nM 2.42% | 10000 nM 0.75%

NS(=O)(=O)c1cc2c(cc1Cl)NC(CC1CCCC1)NS2(=O)=O (stereo not given) [cyclopenthiazide]
inactive: 1 nM 1.26% | 8.33 nM 2.37% | 100 nM -0.67% | 833.33 nM -2.85% | 10000 nM -0.14%

Oc1ccc(-c2nc(-c3ccc(F)cc3)c(-c3ccncc3)[nH]2)cc1
inactive: 1 nM 0.33% | 8.33 nM 1.64% | 100 nM -1.29% | 833.33 nM 2.83% | 10000 nM 8.91%

C=C1CC[C@H](O)C/C1=C/C=C1\CCC[C@]2(C)[C@@H]([C@H](C)CCCC(C)C)CC[C@@H]12 [cholecalciferol]
inactive: 1 nM -2.37% | 8.33 nM -2.07% | 100 nM -1.56% | 833.33 nM -2.03% | 10000 nM 0.91%

C1Cc2[nH]nc(-c3nn[nH]n3)c2C1
inactive: 1 nM -1.32% | 8.33 nM -1.1% | 100 nM -1.82% | 833.33 nM -3.19% | 10000 nM 2.43%

CN(C(=O)Cc1ccccc1)[C@H](CN1CCCC1)c1ccccc1
inactive: 1 nM -2.98% | 8.33 nM -0.14% | 100 nM 0.52% | 833.33 nM 0.85% | 10000 nM -1.59%

O=C1CCc2cc(OCCCCc3nnnn3C3CCCCC3)ccc2N1 [cilostazol]
inactive: 1 nM -1.01% | 8.33 nM -0.9% | 100 nM 1.96% | 833.33 nM -0.77% | 10000 nM -0.84%

COc1cc(N2CCN(C)CC2)ccc1Nc1nccc(-c2cn(C)c3cnccc23)n1
active: 10000 nM 40.7%
inactive: 1 nM 0.14% | 8.33 nM -0.24% | 100 nM 2.63% | 833.33 nM -0.7%

CN[C@H]1CC[C@@H](c2ccc(Cl)c(Cl)c2)c2ccccc21
inactive: 1 nM -7.46% | 8.33 nM 3.54% | 100 nM 8.81% | 833.33 nM -0.02% | 10000 nM 12.1%

CCCCc1ccc(NS(=O)(=O)c2ccc(F)cc2)cc1
inactive: 1 nM -1.42% | 8.33 nM -2.12% | 100 nM -1.58% | 833.33 nM -3.93% | 10000 nM -1.95%

C1COC(NC(C2CC2)C2CC2)=N1 [rilmenidine]
inactive: 1 nM 2.93% | 8.33 nM 3.39% | 100 nM -2.62% | 833.33 nM -3.95% | 10000 nM -6.59%

C[C@@H](NC(=O)[C@@H](N)Cc1ccc(O)cc1)C(=O)NCC(=O)N(C)[C@@H](Cc1ccccc1)C(=O)N[C@H](CO)CC[S+](C)[O-] (stereo not given in full)
inactive: 1 nM -0.57% | 8.33 nM -1.1% | 100 nM -1.84% | 833.33 nM -0.24% | 10000 nM 0.65%
